Assay [1] can be described thus: ATG_CRE_CIS: Attagene CIS-FACTORIAL HepG2 Assay for human cAMP Responsive Element (CRE) binding protein 3 (AID 2282926). To be noted: HepG2 CRE cis-reporter, Attagene multiplexed mRNA; actives raise or lower the signal. The procedure, abridged:
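Human liver HepG2, transient MRTU transfection, 24 h compound exposure. Total RNA → oligo(dT) RT → PCR → 6-FAM primer extension → HpaI cut → CE. Activity called both directions vs DMSO.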

Assay [2] has as its target CCAAT/enhancer-binding protein beta (Homo sapiens) (UniProt P17676). The assay is described as follows: ATG_C_EBP_CIS: Attagene CIS-FACTORIAL HepG2 Assay for human CCAAT/Enhancer Binding Protein (C/EBP) beta (AID 2282927). To be noted: HepG2 Attagene cis-factorial transcription factor reporter; actives raise or lower the signal. The procedure, abridged: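 HepG2, transient MRTU transfection, 24 h treatment. RT-PCR plus CE fluorescence; DMSO negative control, bidirectional fit.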

Assay [3] can be described thus: ATG_CMV_CIS: Attagene CIS-FACTORIAL HepG2 Assay for human CMV (Internal Marker) (AID 2282928).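 Note: endpoint acts as a background internal control marker rather than a target.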 The note with it: HepG2 CMV promoter reporter, transcription factor profiling; actives raise or lower the signal. The gist of the method: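 CMV internal-marker background readout in transiently transfected HepG2 cells bearing cis-regulated reporter units. Reporter mRNA is measured 24 h after dosing by RT-PCR and capillary electrophoresis, with bidirectional fitting against DMSO.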

Assay [4] can be described thus: ATG_DR4_LXR_CIS: Attagene CIS-FACTORIAL HepG2 Assay for human Liver X Receptor (LXR), DR4 submotif (AID 2282929). The note with it: HepG2 Attagene DR4 cis-reporter, mRNA transcription; actives raise or lower the signal. The procedure, abridged: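 Cells were transfected with multiple reporter transcription units, exposed to chemicals for 24 hours, then lysed for RNA. Reporter mRNA induction was measured by RT-PCR with capillary electrophoresis detection and fitted in both directions relative to DMSO.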

The nature of assay [5]: ATG_AP_1_CIS: Attagene CIS-FACTORIAL HepG2 Assay for human Activator Protein 1 (AP-1) (AID 2282931). The note with it: HepG2 Attagene cis-factorial AP-1 reporter mRNA; actives raise or lower the signal. The gist of the method: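 Endogenous transcription-factor activity in human HepG2 liver cells is read through a cis-promoter reporter transcript, sampled 24 h after dosing. Detection uses RT-PCR with capillary electrophoresis; values come from bidirectional fitting relative to DMSO.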

A short description of assay [6]: ATG_AP_2_CIS: Attagene CIS-FACTORIAL HepG2 Assay for human Activator Protein 2 (AP-2) (AID 2282932). To be noted: HepG2 AP-2 cis-reporter, Attagene transcription factor profiling; actives raise or lower the signal. The gist of the method:
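Multiplexed mRNA reporter assay in HepG2: cis-regulated units report endogenous factor activity after 24 h treatment. Fluorescence from capillary electrophoresis of RT-PCR products gives the signal, with DMSO as baseline.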

Assay [7] is described as follows: ATG_BRE_CIS: Attagene CIS-FACTORIAL HepG2 Assay for human Bone Morphogenetic Protein (BMP) Response Element (BRE) (AID 2282933). To be noted: HepG2 BMP response element reporter, Attagene transcription factor profiling; actives raise or lower the signal. The gist of the method:
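Multiplexed cis-reporter assay, HepG2, 24 h exposure. mRNA from reporter units quantified via RT-PCR/CE; DMSO baseline; bidirectional curve fit.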

Assay [8] concerns the target Retinoic acid receptor alpha (Homo sapiens) (UniProt P10276). Kind of assay: ATG_DR5_RAR_CIS: Attagene CIS-FACTORIAL HepG2 Assay for human Retinoic Acid Receptor Alpha (RARE), DR5 submotif (AID 2282934). The note with it: HepG2 Attagene cis-factorial RARE DR5 reporter, mRNA; actives raise or lower the signal. The procedure, abridged:
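After 24 h of chemical exposure, transiently transfected HepG2 cells were lysed for total RNA; the DR5-regulated reporter transcript was quantified via RT-PCR and capillary electrophoresis, with activity fitted bidirectionally against DMSO.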

In assay [9] the target is Transcription factor E2F1 (Homo sapiens) (UniProt Q01094). The assay is described as follows: ATG_E2F_CIS: Attagene CIS-FACTORIAL HepG2 Assay for human E2F Transcription Factor 1 (AID 2282935). To be noted: HepG2 Attagene cis-reporter, E2F reporter RNA transcripts; actives raise or lower the signal. The procedure, abridged: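 Measures reporter transcript levels via RT-PCR with capillary electrophoresis detection in HepG2 cells harboring cis-regulated reporter units; 24 h post-dose; bidirectional curve fitting with DMSO as baseline.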
Chain of Transcription factor E2F1 (Homo sapiens) (Q01094 whole entry, looked up): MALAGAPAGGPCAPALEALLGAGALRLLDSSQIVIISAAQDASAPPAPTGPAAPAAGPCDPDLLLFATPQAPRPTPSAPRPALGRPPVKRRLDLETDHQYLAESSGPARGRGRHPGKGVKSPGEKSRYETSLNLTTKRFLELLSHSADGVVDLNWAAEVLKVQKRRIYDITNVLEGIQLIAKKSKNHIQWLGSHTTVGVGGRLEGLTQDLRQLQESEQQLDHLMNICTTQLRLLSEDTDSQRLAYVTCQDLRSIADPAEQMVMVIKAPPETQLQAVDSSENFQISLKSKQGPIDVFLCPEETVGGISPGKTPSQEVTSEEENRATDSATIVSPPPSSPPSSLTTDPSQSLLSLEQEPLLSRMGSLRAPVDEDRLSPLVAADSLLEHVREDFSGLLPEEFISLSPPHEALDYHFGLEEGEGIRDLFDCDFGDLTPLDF

In assay [10] the target is Aryl hydrocarbon receptor (Homo sapiens) (UniProt P35869). The assay is described as follows: ATG_Ahr_CIS: Attagene CIS-FACTORIAL HepG2 Assay for human Aryl Hydrocarbon Receptor (Ahr) (AID 2282930). To be noted: HepG2 AhR cis-factorial reporter transcription; actives raise or lower the signal. The procedure, abridged:
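Endogenous factor activity is tracked through cis-promoter reporter units transfected into HepG2 cells. Transcript levels at 24 h are read by fluorescent RT-PCR and capillary electrophoresis, with activity in either direction scored relative to DMSO.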

Values joined by “and” are separate entries in the source; they are usually repeats but may differ in a detail not shown here. Identical values can stand only once. Some compounds were tested as several samples or in several runs, with calls that do not always agree. Active and inactive are the calls of the source. Rule for the calls: active = hit-call score of the fitted dose curve at least 0.9, where 1 is the maximum; inactive = score below 0.9.

Broadly, the AC50 is the midpoint of the concentration-response curve, whichever way the signal moves.

Chain of CCAAT/enhancer-binding protein beta (Homo sapiens) (P17676 whole entry, looked up): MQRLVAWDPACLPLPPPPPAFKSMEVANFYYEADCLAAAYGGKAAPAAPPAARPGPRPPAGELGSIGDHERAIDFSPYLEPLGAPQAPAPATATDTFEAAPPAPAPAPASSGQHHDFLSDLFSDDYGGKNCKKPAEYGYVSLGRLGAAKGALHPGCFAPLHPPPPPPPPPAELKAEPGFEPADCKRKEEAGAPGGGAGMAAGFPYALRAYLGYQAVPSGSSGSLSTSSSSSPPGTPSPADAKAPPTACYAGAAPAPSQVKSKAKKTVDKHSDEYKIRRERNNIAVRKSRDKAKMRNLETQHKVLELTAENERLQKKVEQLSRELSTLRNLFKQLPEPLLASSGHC
Chain of Retinoic acid receptor alpha (Homo sapiens) (P10276 whole entry, looked up): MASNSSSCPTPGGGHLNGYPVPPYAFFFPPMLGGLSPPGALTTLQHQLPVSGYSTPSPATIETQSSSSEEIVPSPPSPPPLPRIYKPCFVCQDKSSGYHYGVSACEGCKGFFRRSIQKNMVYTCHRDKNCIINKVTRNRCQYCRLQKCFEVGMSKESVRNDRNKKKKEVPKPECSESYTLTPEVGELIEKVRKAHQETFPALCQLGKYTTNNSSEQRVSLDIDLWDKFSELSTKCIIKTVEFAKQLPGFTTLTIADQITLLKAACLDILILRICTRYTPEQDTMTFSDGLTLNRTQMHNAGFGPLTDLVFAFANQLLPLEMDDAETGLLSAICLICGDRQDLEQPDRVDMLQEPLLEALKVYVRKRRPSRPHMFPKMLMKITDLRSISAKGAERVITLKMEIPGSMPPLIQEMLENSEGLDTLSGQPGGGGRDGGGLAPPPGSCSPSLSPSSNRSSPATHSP
Chain of Aryl hydrocarbon receptor (Homo sapiens) (P35869 whole entry, looked up): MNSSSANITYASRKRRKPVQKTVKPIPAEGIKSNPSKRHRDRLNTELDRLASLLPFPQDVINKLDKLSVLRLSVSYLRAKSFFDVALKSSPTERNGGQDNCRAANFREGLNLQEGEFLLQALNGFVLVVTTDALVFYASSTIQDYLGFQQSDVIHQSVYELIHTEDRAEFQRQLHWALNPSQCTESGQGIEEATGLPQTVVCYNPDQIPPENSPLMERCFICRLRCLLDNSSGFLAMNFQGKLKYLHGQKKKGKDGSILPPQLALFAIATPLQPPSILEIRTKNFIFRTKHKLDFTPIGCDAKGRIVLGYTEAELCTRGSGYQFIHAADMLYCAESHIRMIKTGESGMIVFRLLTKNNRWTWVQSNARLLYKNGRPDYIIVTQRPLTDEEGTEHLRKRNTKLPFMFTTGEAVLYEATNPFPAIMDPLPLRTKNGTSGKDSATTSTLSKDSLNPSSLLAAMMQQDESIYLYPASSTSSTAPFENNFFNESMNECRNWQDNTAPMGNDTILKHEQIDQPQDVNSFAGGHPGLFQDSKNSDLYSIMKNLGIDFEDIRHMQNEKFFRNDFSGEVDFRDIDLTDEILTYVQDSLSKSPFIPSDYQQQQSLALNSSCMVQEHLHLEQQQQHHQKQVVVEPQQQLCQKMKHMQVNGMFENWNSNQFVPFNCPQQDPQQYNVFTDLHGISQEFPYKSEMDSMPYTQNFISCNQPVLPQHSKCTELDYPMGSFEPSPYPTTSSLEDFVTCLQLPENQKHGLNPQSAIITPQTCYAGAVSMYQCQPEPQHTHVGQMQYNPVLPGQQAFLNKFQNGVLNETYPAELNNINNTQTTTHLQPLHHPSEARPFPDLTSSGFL

In the case of `C[C@]12C[C@H](O)[C@H]3[C@@H](CCC4=CC(=O)CC[C@@]43C)[C@@H]1CC[C@@H]2C(=O)CO`, the compound was classed as inactive in [1], in assay [2], in assay [3], in assay [4], in [5] and in [6]. For the same compound, the compound was classed as inactive in assay [7], in assay [8] and in assay [9].

`COC(=O)c1cccc(C)c1S(=O)(=O)NC(=O)Nc1nc(OCC(F)(F)F)nc(N(C)C)n1`: the call in [1], in assay [2], in assay [3], in assay [4], in assay [5] and in [6] was inactive. For the same compound, the compound was classed as inactive in assay [7], in assay [8] and in [9].

As for `CC(=O)[C@H]1CC[C@H]2[C@@H]3CCC4=CC(=O)CC[C@]4(C)[C@H]3CC[C@]12C`, the outcome in assay [1], in assay [2], in [3], in assay [5], in [6] and in assay [8] was inactive. The call in assay [9] was inactive. In addition, the AC50 is 115 µM (active) in assay [2]; 160 µM (active) in [3]; 33.4 µM (active) and 170 µM (active) in assay [5]; 33.4 µM (active) and 24.3 µM (active) and 33.7 µM (active) in assay [7]; 68.4 µM (active) in assay [9].

Regarding `CCSC(=O)N(CC(C)C)CC(C)C`, the compound was called inactive in assay [1], in assay [2], in assay [3], in assay [10], in [5] and in assay [6]. The result in assay [7], in assay [8] and in assay [9] was inactive.

Consider `CCC(O)=C1C(=O)CC(C(=O)O)CC1=O` (stereo not given), for which the compound was called inactive in assay [1], in assay [2], in [3], in assay [5], in assay [6] and in [7]. Moreover, the result in assay [8] and in assay [9] was inactive.

For `CCCN(CCC)C(=O)SCC`, the compound was called inactive in assay [1], in assay [2], in [3], in [10], in [5] and in assay [6]. In addition, the outcome in assay [7] and in assay [9] was inactive.

For the compound `CCCCOC(=O)[C@@H](C)Oc1ccc(Oc2ccc(C(F)(F)F)cn2)cc1`, the compound was called inactive in assay [1], in assay [2], in assay [3], in [5], in assay [6] and in [7]. Further, the outcome in [8] and in assay [9] was inactive.

Consider `C=CCOC(Cn1ccnc1)c1ccc(Cl)cc1Cl` (stereo not given), for which the AC50 was 12.9 µM (active) in assay [1]; 12.4 µM (active) in assay [2]; 33 µM (active) in assay [3]; 50 µM (active) in [5]; 50 µM (active) in assay [6]; 33.7 µM (active) in [7]. The call in assay [9] was inactive.

For `C#C[C@]1(O)CC[C@H]2[C@@H]3CCC4=CC(=O)CC[C@@H]4[C@H]3CC[C@@]21CC`, the result in assay [1], in [2], in [3], in assay [10], in assay [5] and in assay [6] was inactive. Moreover, the call in assay [7] and in assay [9] was inactive.

As to `N[C@@H](Cc1cc(I)c(Oc2ccc(O)c(I)c2)c(I)c1)C(=O)O`, the compound was classed as inactive in assay [1], in assay [2], in assay [3], in [5], in [6] and in [7]. In [9], the compound was classed as inactive. For the same compound, the AC50 in [5] is 22.6 µM (active).

On to `CC1(C)C(C=C(Cl)Cl)C1C(=O)OCc1cccc(Oc2ccccc2)c1` (stereo not given), for which the compound was classed as inactive in assay [1], in assay [2], in assay [3], in [10], in assay [5] and in assay [6]. Besides, the result in assay [7] and in assay [9] was inactive.

As to `CCCOC(=O)c1ccc(C(=O)OCCC)nc1`, the compound was called inactive in assay [1], in assay [2], in assay [3], in assay [10], in assay [5] and in [6]. Besides, the compound was called inactive in assay [7], in assay [8] and in assay [9].

As for `COC(=O)c1ccccc1S(=O)(=O)NC(=O)Nc1nc(OC(F)F)cc(OC(F)F)n1`, the compound was classed as inactive in assay [1], in [2], in [3], in assay [5], in assay [6] and in assay [7]. Besides, the call in assay [8] and in [9] was inactive.

On to `CCOC(=O)COc1cc(-n2ncc(C(F)(F)F)c(C)c2=O)c(F)cc1Cl`, for which the outcome in assay [1], in [2], in assay [3], in assay [5], in [6] and in assay [7] was inactive. Moreover, the compound was classed as inactive in [8] and in assay [9].

Turning to `COC(=O)c1ccc(CNS(C)(=O)=O)cc1S(=O)(=O)NC(=O)Nc1nc(OC)cc(OC)n1`, the compound was called inactive in [1], in [2], in [3], in [5], in [6] and in assay [7]. In addition, the compound was called inactive in assay [8] and in [9].

For the compound `CCCOC(=O)NCCCN(C)C`, the result in assay [1], in [2], in assay [3], in assay [5], in [6] and in assay [7] was inactive. In addition, the compound was called inactive in [8] and in assay [9].

For the origin of these results see PubChem BioAssay (EPA / NIEHS).
